# Beta2AR agonist: agonists of human beta-2 adrenergic receptor inducing internalization. P07550. Am2.2-beta2AR cells, FAP receptor internalization, flow cytometry. response, % (test concentration not listed). 340,000 compounds, 0.43% hits. AID 504454;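 active = response above a set limit, near 3 SD of response in nonfluorescent compounds, cut at about 42% in these data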
# Target sequence (P07550 whole entry, looked up): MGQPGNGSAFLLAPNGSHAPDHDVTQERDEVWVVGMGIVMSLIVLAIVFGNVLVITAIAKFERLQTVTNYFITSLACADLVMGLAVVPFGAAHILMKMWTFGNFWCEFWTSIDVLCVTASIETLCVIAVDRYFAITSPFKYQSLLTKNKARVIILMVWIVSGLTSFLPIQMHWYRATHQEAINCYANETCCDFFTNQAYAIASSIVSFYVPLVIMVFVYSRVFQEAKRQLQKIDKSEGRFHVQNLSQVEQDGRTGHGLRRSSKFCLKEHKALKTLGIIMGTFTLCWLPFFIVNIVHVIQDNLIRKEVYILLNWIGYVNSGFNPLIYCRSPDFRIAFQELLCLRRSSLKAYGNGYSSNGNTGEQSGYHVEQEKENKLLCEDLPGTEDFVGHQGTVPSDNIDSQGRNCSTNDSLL
# NTR1 ag: NTR1 (human) agonism; NTR1-U2OS beta-arrestin-GFP spot imaging, agonist mode; 330,000 compounds, 0.17% hits; activation, % at 20 µM;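 active = activation at or above 40% of the spot to cytoplasm intensity ratio, with at least 20 cells analyzed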;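 also: 0% = DMSO without peptide and 100% = 100 nM NTR1 peptide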
# Bfl-1 A1 inh: inhibitors of the anti-apoptotic protein A1, read as caspase activation; MEF A1-2A-BIM cells, Caspase-Glo 3/7 luminescence, 3 h; percent of clofoctol response, vehicle zero; caspase activation, % (test concentration not listed); 330,000 compounds, 0.066% hits; AID 2462;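 active = over half of replicate activation scores above 10%, or exactly half above 10 with the replicate mean above 10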
# VLA-4 inh: inhibition in a human VLA-4 binding assay; 330,000 compounds, 0.2% hits; P13612; inhibition, % (about 7 µM as worked out from the volumes in the protocol); VLA-4 expressing cells, ligand binding flow cytometry; in the data active = inhibition above about 50%
# GRK2 inh: human GRK2 inhibition via aptamer displacement | P25098 | bead flow cytometry, FAM-aptamer displacement from GRK2 | inhibition of aptamer binding, % at 10 µM | 330,000 compounds, 0.59% hits;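 active = inhibition of aptamer binding above 40%, roughly 3 SD of noise, on plates passing a quality check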;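 also: median bead fluorescence of bound FAM aptamer so fluorescent compounds give negative values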
# B2AR ag CP1: human beta-2 adrenergic receptor agonism, cherry pick. shares compounds with Beta2AR agonist. Am2.2-beta2AR cells, FAP surface receptor, flow cytometry; hits give low values. percent response (surface receptor), % at 10 µM. 1,100 compounds, 25% hits. AID 540358;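 active = surface receptor percent response at or below 58%, roughly 3 SD from nonfluorescent compounds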
# FAP fluor counter: flagged in Am2.2 fluorescence counterscreen for beta-2AR agonists; Am2.2 cells, FAP fluorogen flow cytometry; hits give low values; shares compounds with Beta2AR agonist; AID 588765; 1,100 tested, under 10 active; calls only at 10 µM;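 active = percent response below a set limit in fluorescence channel 1 and below 50% in channel 8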
# Numbers without * were called inactive; i = inactive; x = no result given. Sampled rows, rich in hits. Any-hit rate of the full collection: about 1.3%.
SMILES,Beta2AR agonist,NTR1 ag,Bfl-1 A1 inh,VLA-4 inh,GRK2 inh,B2AR ag CP1,FAP fluor counter
Cc1nn(Cc2ccccc2)c(C)c1C(=O)NCC(c1cccs1)N1CCOCC1 (stereo unspecified),63*,0,1,5,0,109,i
CCOC(=O)Cn1nnnc1CN(Cc1ccc(OC)cc1)Cc1cc2cc(CC)ccc2[nH]c1=O,86*,3,1,12,0,103,i
C=CCn1c(CCNC(=O)c2cccs2)nnc1SCC(=O)Nc1cccc(Cl)c1C,60*,-2,2,3,0,60,i
COc1ccc(-n2nc(C(=O)NCC(=O)NCc3ccccc3OC)c3ccccc3c2=O)cc1,3,-1,0,-4,0,x,x
CCOc1cc(-c2c(C)c(C)nc(N)c2C#N)ccc1O,9,2,1,-4,3,x,x
CC1CCCCN1C(=O)c1ccc(C(=O)N2CCCCC2C)cc1 (stereo unspecified),7,1,0,-5,0,x,x
COc1cc(CNCCc2ccc(S(N)(=O)=O)cc2)ccc1OCc1ccc(Cl)cc1,55*,2,1,8,0,93,i
CCOC(=O)c1cc(-c2ccc(/C=N\n3cnnc3)o2)ccc1Cl,11,3,1,0,4,x,x
Cc1ccc(S(=O)(=O)NCCC(=O)NC2CCCCCC2)cc1C,-5,4,0,-1,2,x,x
COc1ccccc1Nc1nc(N)nc(CSC(=S)N2CCCCC2)n1,-18,3,0,-1,1,x,x
COc1ccc(Cc2nnc(NN)[nH]c2=O)cc1OC,11,1,1,1,0,x,x
CCn1nc(C(=O)NNS(=O)(=O)c2ccc(C)cc2)c2ccccc2c1=O,2,1,1,1,0,x,x
COc1ccc(OC)c(S(=O)(=O)N2CCCC(C(=O)NCc3cccnc3)C2)c1 (stereo unspecified),71*,-1,0,-2,0,92,i
NS(=O)(=O)c1ccc(-c2ccc(/C=C3\C(=O)Nc4ccccc43)o2)cc1,x,0,3,-15,0,x,x
Cc1ccc(NC(=O)C(C)N2C(=O)c3ccccc3C2=O)cc1C (stereo unspecified),7,2,1,7,0,x,x
CC(C)CN(CC(C)C)S(=O)(=O)c1cc([N+](=O)[O-])ccc1N1CCCCCC1,52*,0,0,0,5,64,i
Cc1c(Br)c([N+](=O)[O-])nn1CCCC(=O)Nc1sc2c(c1C#N)CCC2,59*,7,0,-2,3,128,i
COc1ccccc1Nc1nn2c(=O)c3ccc(C(=O)NCc4cccnc4)cc3nc2s1,55*,-1,0,4,0,97,i
O=C(COc1ccccc1F)N1c2ccccc2CCc2ccccc21,63*,0,0,7,0,15*,i
Cc1cccc(NC(=O)CNC(=O)CN2C(=O)NC(C)(CCC(C)C)C2=O)c1C (stereo unspecified),9,x,x,x,x,x,x
Cn1c(SCC(=O)N/N=C/C=C/c2ccco2)nc2ccccc21,-12,0,0,-15,4,98,i
COc1ccc(C2/C=C\CN(C(=O)Nc3ccccc3)CC(=O)N2Cc2ccc(F)cc2)cc1 (stereo unspecified),1,4,1,x,x,x,x
C=CCn1c(CCNC(=O)c2cccs2)nnc1SCC(=O)c1cccc([N+](=O)[O-])c1,106*,-2,0,-3,5,9.3*,i
C=CCn1c(SCc2ccccc2Cl)nnc1-c1sc2nc(C)cc(C)c2c1N,110*,7,-3,5,39,17*,i
COc1ccc(CSc2nnc(-c3ccncc3)n2C)cc1F,-5,-1,1,-7,0,x,x
SMILES,Beta2AR agonist,NTR1 ag,Bfl-1 A1 inh,VLA-4 inh,GRK2 inh,B2AR ag CP1,FAP fluor counter
COc1ccc(CC(=O)Nc2ccc3c(c2)C(=O)N(CCC(=O)O)C3=O)cc1,1,0,0,-3,2,x,x
NC(=O)C1CC(=O)N(CCc2ccc(F)cc2)C1 (stereo unspecified),-2,1,0,5,1,x,x
Cc1ccc(OCC(=O)NCCCNC(=O)c2ccccn2)cc1C,-3,-1,0,13,0,x,x
COc1ccccc1CCNC(=O)C(=O)NCC1OCCN1C(=O)c1ccc(Cl)cc1 (stereo unspecified),-8,2,0,6,0,x,x
Cc1cccnc1NC(=O)CCc1nnc2ccc(N3CCC4(CC3)OCCO4)nn12,3,-1,1,-6,1,x,x
CCCCC(=O)Nc1ccc(S(=O)(=O)N2CCCCC2c2cccnc2)cc1 (stereo unspecified),129*,1,0,14,2,27*,i
COc1cccc(CNC(=O)CCC2CCCN(C(=O)c3cc(C4CC4)[nH]n3)C2)c1 (stereo unspecified),-19,-1,-2,12,0,x,x
Cc1ccccc1OCc1nc(-c2ccc(NC(=O)c3cccs3)cc2)no1,-6,5,-8,38,9,124,i
c1cc2c(cc1Cn1cnnn1)OCO2,4,0,1,0,0,x,x
COc1ccc(OCC(=O)Nc2ccc3c(c2)nc(CCN2CCN(C)CC2)n3C)cc1,52*,0,0,4,0,107,i
CCOC(=O)C1(CCCc2ccccc2)CCN(S(=O)(=O)N(C)C)CC1,2,2,0,9,5,x,x
COC(=O)c1cn(CC(=O)NC2CCCCC2)c2ccccc12,11,0,0,13,0,x,x
Cc1[nH]c2ccc(C(=O)N3CCN(c4ccccc4Cl)CC3)cc2c1C,0,9,0,4,2,x,x
CN(c1ccc(C(=O)N/N=C/c2cccc([N+](=O)[O-])c2)cc1)S(=O)(=O)c1ccccc1,20,2,0,23,0,x,x
CCOC(=O)N(O)c1ccc(C=Cc2ccccc2)cc1,4,x,x,x,x,x,x
Cc1cc(NCCCCCCCNc2cc(C)nc3cc([N+](=O)[O-])ccc23)c2ccc([N+](=O)[O-])cc2n1,16,x,x,x,x,x,x
CCOc1ccc2oc(C(=O)N3CC(C)OC(C)C3)c(C)c2c1 (stereo unspecified),-11,-1,1,2,0,x,x
Cc1cc(C(=O)OC(C)C(=O)Nc2cccc(Cl)c2)on1 (stereo unspecified),-4,-2,x,x,x,x,x
O=C(OCC(=O)N1CCc2ccccc21)c1ccc([N+](=O)[O-])o1,-10,8,1,6,1,x,x
CC1CCN(C(=O)COC(=O)c2ccccc2C(=O)c2ccccc2)CC1,-2,-1,1,10,3,113,i
COc1ccc(NC(=O)CSc2nc(C)cs2)c(OC)c1,4,1,2,-4,0,x,x
